105 compounds from ChEMBL document CHEMBL4513216, “Probing the Open Global Health Chemical Diversity Library for Multistage-Active Starting Points for Next-Generation Antimalarials” (ACS Infect Dis, 2020) can be followed below.

Screen size: about 69,000 compounds; about 8,600 (12%) showed an effect of 50% or more. For the sample, strong results were picked, then their nearest neighbours and some compounds at random.

The subject of this experiment is Plasmodium berghei. Kind of experiment: Screen against P. berghei liver stage (PbLuc), transformed with Luciferase, at 10uM. It counts as functional, HepG2. Conditions: tested at 10 uM.
With `CC(Cn1ccnc1)NC(=O)N1CCN(Cc2ccco2)CC1` (stereo not given), the INHIBITION was -13.65%.
As for `CN1CCN(c2ncc(-c3cnccn3)c([C@H]3CCCO3)n2)CC1`, the figure is 14.7%.
As for `CCC(O)CN1CCN(C(=O)c2ccn(-c3ccccc3)n2)CC1` (stereo not given), the figure is 2.3%; as for `Cc1cnn(CC(C)NCC(=O)Nc2ccc(Cl)cn2)c1` (stereo not given), -100%; as for `CCCc1nc(CNC2(c3nccs3)CCCC2)cs1`, -15.4%.
Regarding `CCN(Cc1ccco1)C(C)c1nc(C(C)(C)C)no1` (stereo not given), the INHIBITION worked out at 2.9%.
On to `Cc1nn(CC(C)C)c(N(C)C)c1CNCc1ccccc1CO`, for which the INHIBITION is on record as -21.8%.
The same measure for `CNC(=O)CN(C)c1nc(-c2ccncc2)nc2c1CCN(C(C)=O)C2`: 31.8%.
In the case of `O=C(NC[C@H]1OC[C@@H]2CCN(C3CCOCC3)C[C@@H]21)c1ccncc1`, the INHIBITION is given as 36.2%.
The same measure for `COc1ccc(OC)c(-c2cc(C(=O)NCC3(CO)CC3)n(C)n2)c1`: 6.54%.
With `CCn1nc(C)c(CCNC(=O)c2cccc(-n3cccn3)c2)c1C`, the INHIBITION stood at 72.5%.
As for `Cc1nccc(NCc2cncc3c2CCN(CC2CCOC2)C3)n1` (stereo not given), the figure is 91.9%.
The same measure for `O=C(c1nc2c(o1)CN(CC1CCC1)C2)N1CCCC1`: -15.6%; for `CC(C)c1noc(CN(Cc2cccs2)C2CC2)n1`: 41.8%.
Turning to `COc1ccc(OC)c(C2SCC(=O)Nc3n[nH]cc32)c1` (stereo not given), the INHIBITION worked out at 70.6%.
The same measure for `Cc1ccc(C(=O)N2CCC3(CC2)CC(N2CCOCC2)C3)cc1`: 55.7%; for `CC(NCc1cccc(S(=O)(=O)N(C)C)c1)c1cccnc1` (stereo not given): 21.9%; for `Cc1ccc(NC2CCN(C(=O)Cn3nc(C)cc3C)CC2)nn1`: 3.81%.
As for `Cc1nc(CSCCC(=O)NCC(=O)NC(C)C)cs1`, the figure is 29.4%; as for `Cc1cn[nH]c1C1COCCN1C(=O)c1cc(F)ccc1F` (stereo not given), 22.8%.
`CN(Cc1cccs1)C(=O)CS(=O)(=O)Cc1ccc(Cl)c(Cl)c1`: the INHIBITION is given as 62.2%.
As for `Cc1cc(C(=O)N2CCCC2)ccc1NCC(=O)N1CCCCC1C` (stereo not given), the figure is 37.3%; as for `Cc1nn(CC(O)CN2CCc3ccccc3C2)c(=O)c(C#N)c1C` (stereo not given), -1.75%; as for `COc1cccc(C2c3c(n[nH]c3C)N=C3COC(=O)C32)c1O` (stereo not given), 48%.
The same measure for `CO[C@@]1(C)C[C@@H](O)C12CCN(C(=O)C1(c3ccccc3F)CC1)CC2`: 32.5%.
The same measure for `CC(Cn1ccnc1)NCc1csc2c1CCCC2` (stereo not given): 31.4%; for `c1cncc(NCCNC2CCSCC2)c1`: -22.8%.
Consider `Cn1cc(NC(=O)c2cccc(C(F)(F)F)c2)c(=O)n(C)c1=O`, for which the INHIBITION is recorded as 15%.
The same measure for `O=C(Cn1cc(-c2ccccc2)ncc1=O)Nc1ncc[nH]1`: 81%; for `CC(C)c1n[nH]c(C2CN(C(=O)c3cnccn3)CCO2)n1` (stereo not given): 48.4%; for `CC(C(=O)N1CCN(C)CC1)n1cc(Br)cn1` (stereo not given): 21.7%.
As for `CCOCc1nn(C)c2c1CN(Cc1cccs1)CC2`, the figure is 32.1%; as for `CN(C)CC1COCCN1C(=O)c1ccccc1C(=O)c1ccccc1` (stereo not given), 22.6%; as for `CN(C)c1cc(CNC(=O)c2ccccc2Cl)ccn1`, -7.35%.
The same measure for `CS(=O)(=O)c1ccccc1NCc1ccc(Cn2ccnc2)cc1`: 52%; for `O=C(c1n[nH]cc1Cl)N1CCOCC1`: 39.1%.
Take `Cc1cc(C)c(CNc2cnc3ccccc3n2)c(=O)[nH]1`: the INHIBITION is -1.35%.
Turning to `COc1ccccc1OC1CN(C(=O)c2ccc(C(C)=O)s2)C1`, the INHIBITION came to 7.3%.
The same measure for `Cc1ccc(-c2nc(CN3CCN(C(=O)C4CC4)CC3)cs2)o1`: -34%; for `Cc1cc(C2CCCN(S(=O)(=O)c3cn[nH]c3)C2)ccn1` (stereo not given): 19.6%.
The same measure for `Cc1cc(-c2cnc(NC3CCCCC3)nc2-c2ccco2)on1`: 60.5%.
The same measure for `CC(=O)NCC1CCN(C(=O)CCOc2ccc(C(C)C)cc2)CC1`: -39.35%; for `COc1ccc(CN2CC[C@H]3CO[C@H](CNC(=O)N(C)C)[C@H]3C2)cc1`: 12.7%; for `O=c1[nH]nc2c(S(=O)(=O)N3CCCCCC3)cccn12`: -15.2%.
For the compound `Cn1cc(CN2CCC(F)(F)C3(CCN(c4cccc(F)c4)C3)C2)cn1` (stereo not given), the INHIBITION is listed as -0.371%.
As for `COCCC(=O)N1CCC2(COCc3cnc(-c4cccnc4)nc32)C1` (stereo not given), the figure is 33.1%; as for `Cc1cc2c(=O)n3c(nc2s1)CCN(C(=O)c1sc(C)nc1C)CC3`, 80.9%; as for `CNC(=O)COC1COC2(CCN(Cc3cccnc3)CC2)C1` (stereo not given), 67.3%.
As for `CC(C)CCC(=O)N1CCN(C(C)c2nnc(CC(C)C)o2)CC1` (stereo not given), the figure is 13.8%.
Consider `O=C(c1cccnc1)N1CCOC(CCCc2ccccc2)C1` (stereo not given), for which the INHIBITION amounted to 60.9%.
As for `O=C([C@H]1C[C@H]2OCC[C@H]2N(C(=O)c2ccccn2)C1)N1CCCCO1`, the figure is 22.2%; as for `CCOCCCC(=O)Nc1cccnc1-n1ccnc1C`, 7.92%.
With `Cc1ccnn1CC(=O)N1CCN(C2CCc3ccccc3C2)CC1` (stereo not given), the INHIBITION is 10.7%.
On to `Cc1ccc(CC(=O)N2CCCC(c3nccs3)C2)cn1` (stereo not given), for which the INHIBITION is on record as 3.4%.
As to `O=C(NC1CC1)C1CCc2nnc(-c3cccnc3)n21` (stereo not given), the INHIBITION worked out at 47.4%.
The same measure for `CNS(=O)(=O)c1ccc(CN2CCC(c3ccncc3)CC2)cc1`: 54.1%; for `COCC1COCCC12CCN(Cc1cccs1)CC2` (stereo not given): 23.6%; for `Cc1cc(CC(C)NC(=O)c2n[nH]c3c2CCC3)n[nH]1` (stereo not given): -56.2%.
The same measure for `O=C(NCCc1cc(F)ccc1F)NCC(O)C1CC1` (stereo not given): 14.9%; for `C1CCN(CCOC2CCNC2)CC1` (stereo not given): 5.42%; for `CC(=O)N1CCOC(c2c(C(=O)O)sc3ccccc23)C1` (stereo not given): -9.51%.
As for `Cc1cc(CN(C)C(=O)NC2CCN(C3CC3)CC2)no1`, the figure is 3.75%.
On to `CCc1cnc(N2CC[C@@H]3CN(C(=O)c4ccco4)CCO[C@@H]3C2)nc1`, for which the INHIBITION was 92.5%.
With `Cc1ccc(N2CC[C@H]3O[C@H](C(=O)NCc4ccco4)CC[C@H]32)nn1`, the INHIBITION is on record as 31.1%.
In the case of `COc1ccc(NC(=O)Nc2c(O)c3ccccc3oc2=O)cc1`, the INHIBITION is 33.6%.
As for `Fc1cnc(N2CC[C@@H](N3CCOCC3)[C@@H]2Cc2cccnc2)nc1`, the figure is 43.8%; as for `CC(C)C(=O)NCc1ccc(N(C)C)cc1`, -51.5%.
Consider `CC(C)NC(=O)[C@H]1CCS(=O)(=O)[C@@H]2CN(c3ncc(F)cn3)C[C@H]12`, for which the INHIBITION is on record as -13%.
On to `CC(C)c1nnc2ccc(N3CCC(C(=O)O)CC3)nn12`, for which the INHIBITION worked out at -9.3%.
In the case of `CC(C)N1CCOC(Cc2nn3c(Cc4ccccc4)nnc3s2)C1` (stereo not given), the INHIBITION is recorded as 45.5%.
The same measure for `c1cc2cc[nH]c2c(CC2CN(Cc3cscn3)C2)n1`: 53.6%; for `Cc1nc(C)c(CN2CCOC[C@H](Oc3ccc(S(C)(=O)=O)cc3)C2)s1`: 26.4%; for `Cc1cccc(C(=O)N2CC[C@@H]3CN(c4ncccn4)CCO[C@@H]3C2)c1`: 4.27%.
For the compound `COc1ccc(C(=O)N2CCC(Nc3ccc(C)nn3)CC2)cc1`, the INHIBITION was 42%.
As for `Cc1nccn1-c1ccc(N2CCC(NC(C)C(C)C)CC2)cc1` (stereo not given), the figure is 25.8%; as for `COc1ccc(OC)c(C(C)NS(=O)(=O)c2cnn(C)c2)c1` (stereo not given), 11.2%.
Turning to `Cc1nc(C)n(CC2CCCN(c3ccc(C#N)cn3)C2)n1` (stereo not given), the INHIBITION was -10.6%.
The same measure for `Cc1cc(C(=O)N2CCOC(c3ccc(Cl)c(Cl)c3)C2)[nH]n1` (stereo not given): 81%; for `CNc1nc(N2CCC3(CCCNC3=O)C2)nc2c1CCC2` (stereo not given): -7.17%; for `Cc1cnn(CC2CCCCN2C(=O)Cc2cccc(F)c2)c1` (stereo not given): 35.9%.
As for `Cc1cc(C)n(CC2CN(CC(=O)N3CCC3)CCO2)n1` (stereo not given), the figure is 8.64%; as for `CC1CCN(C(=O)[C@H]2CC[C@@H]3[C@@H](CCN3Cc3nccs3)O2)CC1`, 39.5%.
The same measure for `CS(=O)(=O)CCC(=O)NC1(c2cccc(C(F)(F)F)c2)CCC1`: 65.6%; for `Cc1cnn(CCC(=O)N2CCCC(c3cc(C)[nH]n3)C2)c1` (stereo not given): 45.7%; for `Cc1cc(NC2CCN(c3ccccc3)C2)n2ncnc2n1` (stereo not given): 4.94%.
`O=C(c1cccn1Cc1cccs1)N1CCSCC1`: the INHIBITION was determined as 9.64%.
As for `CC1(C)CN=C(N2CCN(CC3CCCO3)CC2)S1` (stereo not given), the figure is 25.5%.
As for `O=C(NCCC1CCN(CC(F)(F)F)CC1)C1COCCO1` (stereo not given), the figure is 21.8%; as for `CN(Cc1nncn1-c1cccc(C(F)(F)F)c1)S(C)(=O)=O`, -19.1%.
The same measure for `COC(=O)c1ccoc1CN(C1CC1)C1CCS(=O)(=O)C1` (stereo not given): 42.8%; for `CN(C)Cc1cncc2c1CCN(Cc1cnn(C)c1)C2`: 59.8%.
As to `O=S(=O)(c1ccccc1)N1CCOC(Cn2ccnc2)C1` (stereo not given), the INHIBITION is -12.3%.
The same measure for `COc1ccc(CCCC(=O)N2CCCC(n3cncn3)C2)cc1` (stereo not given): 54.8%; for `COc1ccc(OC)c(CNCc2ccnc(N3CCOCC3)c2)c1`: -2.53%.
Consider `O=C(c1ccc2[nH]ccc2c1)N1CC[C@@H]2CN(CC3CC3)CCO[C@@H]2C1`, for which the INHIBITION is given as 60.2%.
The same measure for `Cc1n[nH]cc1C(=O)N1CCCC(n2nnc3cc(F)ccc32)C1` (stereo not given): 21%; for `CN(C)C(=O)NC[C@@H]1OC[C@H]2CN(Cc3cccc(F)c3)CC[C@H]21`: 69.6%; for `Cc1noc(C)c1CNc1cccc(C(=O)N2CCCC(O)C2)c1` (stereo not given): 20.6%.
As for `O=C(c1ccccc1)N1CCC2(CCCN2c2ncccn2)CC1`, the figure is -22.1%; as for `Cc1nnc(NCC2(c3ccccc3)CCOCC2)c(C#N)c1C`, 6.67%; as for `Cc1cc(C)n(CCCn2cncc2-c2ccc3c(c2)CC(C)N3C)n1` (stereo not given), 42.6%.
Take `Cc1cc(N2CCN(Cc3cn(C)nc3C)CC2)cc(C2CCNC2)n1` (stereo not given): the INHIBITION is 18.225%.
For the compound `CC(=O)Nc1nc2c(s1)C(C)(C)Nc1ccccc1S2`, the INHIBITION worked out at 59%.
The same measure for `Cc1ccc2nc(CN3CCN(C4CCCC4)C(=O)C3)cc(O)c2c1`: -0.529%; for `Cc1ccc2nc(CNc3ccccc3C(=O)NC3CC3)cn2c1`: 7.38%.
